aSyn rescue = alpha-synuclein toxicity inhibition in yeast; Yeast expressing alpha-synuclein, growth rescue, BacTiter-Glo, 24 h; Potency, µM (series often up to 46.1 µM), hits mostly activators; actives 0.14% (n = 370,000); AID 652106; note: nearly all actives have a fitted effect of over 65% in size
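Galactose-induced alpha-syn yeast (OD600=0.02, raffinose-pregrown) + pinned cpd, 24 hr, 30 deg C; growth by BacTiter-Glo luminescence. Growth restoration scores as activation.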
Abeta rescue = restores growth of yeast expressing A-beta42 peptide; yeast expressing A-beta42, growth rescue, OD600, 48 h; response scale: 0% DMSO, 100% iron-clioquinol control; Potency, µM (series often up to 46.1 µM), most hits filed as activators; actives 0.063% (n = 410,000); AID 1347071; note: nearly all actives have a fitted effect of over 55% in size
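Growth rescue measured by 600 nm absorbance after 48 h yeast culture at 30 C with compound. Values normalized between DMSO and an equimolar ferric chloride plus clioquinol control.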
TDP-43 yeast inh = inhibitors of TDP-43 toxicity in yeast; TDP-43 expressing yeast growth rescue, BacTiter-Glo, 24 h; actives 1.8% (n = 410,000); Potency, µM (titrated, usually from 46.1 µM), hits mostly activators; note: nearly all actives have a fitted effect of over 50% in size
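In this qHTS, compounds that restore growth of yeast expressing TDP-43 appear as activators. Cells (OD600=0.02, galactose medium, raffinose-pregrown) are incubated with compound 24 hr at 30 deg C and growth is quantified by BacTiter-Glo.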
FUS suppressor = FUS proteinopathy suppression in yeast. S. cerevisiae FUS-expressing, growth rescue, OD600, 24 h. actives 0.24% (n = 390,000). AID 1347120. Potency, µM (top dose mostly 76.6 µM), most hits filed as activators; note: nearly all actives have a fitted effect of over 55% in size
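FUS-expressing yeast, raffinose-pregrown, induced in 2% galactose minimal medium at OD 0.005; compounds in a dilution series, 24hr at 30C. Growth restoration read as absorbance at 600 nm. CP55940 positive control, DMSO negative.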
Large screens that a line does not name were inactive. In the library only some 2.1% were active in any assay of this set; here they are far more common. Calls come from the whole dose curve; as a rule, active = well fitted curve in the direction sought with a large enough effect; inconclusive = small, poorly fitted or top-dose-only effect, or another doubt; inactive = no such curve, though single readings can be large; an effect the other way counts as inactive or inconclusive.

CC(C)c1ccc(NC(=O)N2CCOCC2)cc1	none
c1ccc(Cn2ccc3ccc(-c4ccc5ccn(Cc6ccc7ccccc7c6)c5c4)cc32)cc1	none (no result: aSyn rescue, Abeta rescue, TDP-43 yeast inh)
Cc1ccc(Sc2ccc(N)cc2C#N)cc1	TDP-43 yeast inh 22.4µM (no result: FUS suppressor)
Cc1cccc(-c2cc(NC(=O)c3ccccc3C)n(-c3ccccc3)n2)c1	TDP-43 yeast inh 20µM (no result: aSyn rescue)
COc1ccc(NC(=O)c2cc(-c3cc(F)ccc3OC)n[nH]2)c(C)c1	TDP-43 yeast inh 22.4µM
O=C1OC(/C(=C\Nc2ccc(F)cc2F)[N+](=O)[O-])c2ccccc21 (stereo not drawn)	aSyn rescue 18µM, TDP-43 yeast inh inconclusive
O=C(N1CCC(n2nc(-c3ccccc3)oc2=O)CC1)C1(c2ccc(Cl)cc2)CC1	aSyn rescue inconclusive, TDP-43 yeast inh 22µM, FUS suppressor inconclusive (no result: Abeta rescue)
Oc1ccc(C23CC4CC(CC(C4)C2)C3)cc1O	aSyn rescue 2.8µM, Abeta rescue inconclusive, TDP-43 yeast inh 6.3µM
O=C(Nc1ccc(Cl)c(C(F)(F)F)c1)N1CCCC(O)C1 (stereo not drawn)	none
Cc1cccc2c1N(Cc1ccccc1OCCC(C)C)C(=O)C2=O	none (no result: aSyn rescue)
Cc1cc(C)nc(NC(=NCCc2c[nH]c3ccccc23)NC(=O)Nc2ccc(Cl)cc2)n1	TDP-43 yeast inh 22µM (no result: FUS suppressor)
C[C@@H](NC(=O)c1nc[nH]c1C(=O)N[C@@H](Cc1ccccc1)C(=O)OC(C)(C)C)c1ccccc1	FUS suppressor 20µM
COc1ccc(NC(=O)CCCC(=O)c2ccccc2)cc1OC	none
COc1ccc(NC(=O)CSc2nc(N)c3cc4c(nc3n2)CCCC4)c(OC)c1	FUS suppressor 31.6µM
COc1ccc([C@H]2CC(=O)C=C(c3cccc(OC)c3)C2)cc1	TDP-43 yeast inh 11.2µM
CCOC(=O)N/N=C/c1ccc(Oc2ccccc2)cc1	Abeta rescue inconclusive, TDP-43 yeast inh 18µM
CC1=NNC(=O)/C1=C\c1cn(-c2ccccc2)nc1-c1cccs1	FUS suppressor inconclusive
CCOC1(c2ccccc2)OC(=O)c2ccccc21 (stereo not drawn)	none
COc1ccc(CC(=O)Nc2nc3c(s2)CC(C)CC3)cc1 (stereo not drawn)	Abeta rescue inconclusive, TDP-43 yeast inh 13µM (no result: aSyn rescue)
CC(C)c1nc2sc3c(=S)nc[nH]c3c2c2c1CCC2	TDP-43 yeast inh 16µM
Oc1ccccc1-c1cc(-c2ccc(F)cc2)n[nH]1	TDP-43 yeast inh 3.55µM
Cc1nnc2c(N3CCN(c4ccccc4F)CC3)nc3ccccc3n12	none (no result: aSyn rescue)
CCOC(=O)c1c(C)[nH]c(C)c1S(=O)(=O)N1CCCC(C(=O)N2CCN(c3cccc(C)c3C)CC2)C1 (stereo not drawn)	none (no result: aSyn rescue)
CC(=O)Nc1ccc(-c2ccnc3c2CC(C(=O)Nc2ccc(C(C)C)cc2)O3)cc1 (stereo not drawn)	FUS suppressor inconclusive
Cc1cc(C(F)(F)F)n2nc(-c3ccc(Br)cc3)cc2n1	none (no result: aSyn rescue)
Cc1occc1C(=O)n1nnc2ccccc21	TDP-43 yeast inh 16µM
Cc1cc(C)nc(NC(N)=NCCc2c[nH]c3ccccc23)n1	none
O=C(NCCc1csc(-c2cccc(F)c2)n1)c1ccccc1C(F)(F)F	TDP-43 yeast inh 18µM (no result: aSyn rescue)
Cc1ccc(C(=O)/C=C/c2ccc3ncccc3c2)cc1	TDP-43 yeast inh 13µM
Oc1ccccc1-c1cc(-c2ccccc2)n[nH]1	TDP-43 yeast inh inconclusive
Cc1ccc2c(=O)c(C(=O)c3ccccc3)cn(CC(=O)Nc3ccc4c(c3)OCCO4)c2n1	none (no result: aSyn rescue)
COc1cccc(CCn2c(N)cc(=O)[nH]c2=S)c1OC	none (no result: Abeta rescue, TDP-43 yeast inh, FUS suppressor)
COC(=O)C1=C(C)NC(C)=C(C(=O)OCC(C)C)C1c1ccccc1[N+](=O)[O-] (stereo not drawn)	TDP-43 yeast inh 35.5µM
Cc1ccc(NC(=O)c2cc(C)n(-c3ccccc3)c2C)cc1	TDP-43 yeast inh 25µM
OC[C@@H]1[C@@H](c2ccccc2)C(c2cccc(Cl)c2)=NN1c1ccccc1	FUS suppressor inconclusive
Cc1ccc(Nc2nc(CSc3nnnn3C)cs2)cc1	TDP-43 yeast inh inconclusive
O=c1[nH]c(Sc2ccc([N+](=O)[O-])cc2[N+](=O)[O-])nc2ccccc12	TDP-43 yeast inh 13µM
Cc1cc(NC(=O)c2cc(-c3ccncc3)nc3ccccc23)ccc1Br	TDP-43 yeast inh 18µM (no result: FUS suppressor)
OCC1O[C@H]([S-])[C@H](O)[C@@H](O)[C@@H]1O.[Au+] (stereo partly drawn)	none (no result: Abeta rescue, TDP-43 yeast inh, FUS suppressor)
Cc1ccccc1-c1cc(-c2ccccc2O)n[nH]1	TDP-43 yeast inh 11.2µM
CCOc1ccc(C(=O)COc2ccc(NC(C)=O)cc2)cc1	FUS suppressor 11µM
Cc1ccc(OCC(=O)Nc2ccc(S(=O)(=O)Nc3cc(C)nc(C)n3)cc2)c(Br)c1	none (no result: aSyn rescue)
CCc1ccc2oc(-c3ccc(OC)cc3)cc(=Nc3cccc(C(=O)O)c3)c2c1	none
CCOC(=O)[C@]12CCCCC/C=C\1N(CCc1ccc(Cl)cc1)C(=O)[C@H]2CC(=O)N1CCCCC1	none (no result: aSyn rescue, Abeta rescue, TDP-43 yeast inh)
Cn1c2ccccc2c(=O)c2cc(C#CC3=CCCCC3)ccc21	FUS suppressor inconclusive
Cc1cccc2c(=O)n(C(=O)c3ccccc3)c(N)nc12	TDP-43 yeast inh 20µM
O=C(c1cc(-c2ccco2)nc2ccccc12)N1CCCC(C(F)(F)F)C1 (stereo not drawn)	TDP-43 yeast inh 35µM
CC1(C)Cc2ccccc2-c2nnc(SCc3ccc(C#N)cc3)n21	TDP-43 yeast inh 12.6µM
CCN(CC)C(=O)Cn1c(=O)cc(C)c2c(C)nn(-c3cccc(Cl)c3C)c21	none (no result: aSyn rescue)
COc1ccc(N2C(=O)CC(Sc3nnc(-c4ccccc4)o3)C2=O)cc1 (stereo not drawn)	TDP-43 yeast inh 11µM (no result: aSyn rescue)
CCCCCSc1nc2c(c(=O)[nH]c(=O)n2C)n1C	none
CCCCN(C)c1ncnc2c1cnn2-c1cccc(Cl)c1	TDP-43 yeast inh 13µM (no result: aSyn rescue)
CCCNC(=O)N(C)C[C@H]1Oc2cc(Br)ccc2S(=O)(=O)N([C@@H](C)CO)C[C@@H]1C	none
COc1ccc(NC(=O)CCCc2nnc3n(CCC(C)C)c(=O)c4sccc4n23)cc1Cl	none (no result: aSyn rescue)
Cc1cc(OCc2cc(C(=O)N(C)Cc3nonc3C)no2)cc(C)c1Cl	Abeta rescue 14.1µM, TDP-43 yeast inh inconclusive
COc1cc(NC(=O)c2cc(-c3cc(F)ccc3OC(C)C)n[nH]2)cc(OC)c1OC	none
Cc1cc(C)cc(NC(=O)NC2CCN(S(=O)(=O)c3ccc(F)cc3)CC2)c1	none (no result: aSyn rescue, Abeta rescue, TDP-43 yeast inh)
COC(=O)c1sccc1NC(=O)c1ccccc1[N+](=O)[O-]	TDP-43 yeast inh inconclusive (no result: FUS suppressor)
CCOc1cccc(C(=O)N/N=C/c2coc3ccccc3c2=O)c1	TDP-43 yeast inh 22µM
O=C(O)CN1C(=O)/C(=C/C=C/c2ccccc2)SC1=S	none
COc1ccc(CN(C(=O)Nc2cccc(Cl)c2)c2ccccn2)cc1OC	FUS suppressor inconclusive (no result: aSyn rescue)
CCOC(=O)CSc1c(-c2cccs2)[nH]c2ccccc12	Abeta rescue inconclusive, TDP-43 yeast inh 15.8µM
O=C(COC(=O)Cc1ccccc1F)Nc1ccc(SC(F)F)cc1	TDP-43 yeast inh 10µM
